# In all, about 2,900 compounds were measured (“NF-kB SEAP reporter activity, fold change vs agonist alone”: median about 0.99, highest 2% from about 2.6 on). The list comes from a sample in which the highest values are over-represented; it also holds similar structures and randomly drawn compounds.
# Key:
# [1] = test system: RAW-Dual; assay: NF-kB SEAP reporter activity, fold change vs agonist alone; cytotoxicity flag (confluency mask): not cytotoxic; higher = enhanced NF-kB activity
# In short: (§1)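 RAW-Dual macrophages (50,000 cells/well in DMEM, 384-well plates) received 50 nL of library stock by pin tool, then a PRR agonist 1 h later, and were kept at 37 °C, 5% CO2. After 20 hours, supernatant was read for IRF by QuantiLuc luminescence and for NF-κB by QuantiBlue absorbance at 620 nm. Reporter activity is fold change over agonist-alone wells. Cytotoxic wells had IncuCyte confluency below 70% of agonist controls in both mask sets.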
# [2] = test system: RAW-Dual; assay: NF-kB SEAP reporter activity, fold change vs agonist alone; higher = enhanced NF-kB activity
# In short: as §1
# [3] = test system: RAW-Dual; assay: NF-kB SEAP reporter activity, fold change vs agonist alone; cytotoxicity flag (confluency mask): cytotoxic (confluency <70% of control); higher = enhanced NF-kB activity
# In short: as §1
# [4] = agonist: ODN 1826 (TLR9) 0.5 ug/mL
# [5] = agonist: Pam2CSK4 (TLR2/6) 0.1 ug/mL
# [6] = agonist: Pam3CSK4 (TLR2/1) 0.1 ug/mL
# [7] = library stock concentration (final ~1000-fold dilution): 10 mM, cytotoxicity flag (confluency mask): cytotoxic (confluency <70% of control), agonist: MPLA (TLR4) […]
# [8] = library stock concentration (final ~1000-fold dilution): 10 mM, cytotoxicity flag (confluency mask): not cytotoxic, agonist: Imiquimod (TLR7) […]
# [9] = library stock concentration (final ~1000-fold dilution): 10 mM, cytotoxicity flag (confluency mask): not cytotoxic, agonist: MPLA (TLR4) […]
structure (smiles),measurement,setting,value
CCC(=O)OC(OP(=O)(CCCCc1ccccc1)CC(=O)N1CC(C2CCCCC2)CC1C(=O)O)C(C)C (stereo not given) (library stock concentration (final ~1000-fold dilution): 10 mM water),NF-kB SEAP reporter activity,[1]; agonist: LPS (TLR4) 0.1 ug/mL,0.941
same,NF-kB SEAP reporter activity,[1]; [4],1.05
same,NF-kB SEAP reporter activity,[1]; [5],1.01
same,NF-kB SEAP reporter activity,[1]; [6],0.946
CCC(=O)OC(OP(=O)(CCCCc1ccccc1)CC(=O)N1CC(C2CCCCC2)CC1C(=O)O)C(C)C (stereo not given),NF-kB SEAP reporter activity,"[2]; library stock concentration (final ~1000-fold dilution): 10 mM water, cytotoxicity flag (confluency mask): not cytotoxic, agonist: Imiquimod (TLR7) […]",0.795
same,NF-kB SEAP reporter activity,"[2]; library stock concentration (final ~1000-fold dilution): 10 mM water, cytotoxicity flag (confluency mask): not cytotoxic, agonist: MPLA (TLR4) […]",0.935
CN(C)c1ccc(O)c2c1CC1CC3C(N(C)C)C(=O)C(C(N)=O)=C(O)C3(O)C(=O)C1=C2O (stereo not given) (library stock concentration (final ~1000-fold dilution): 5 mM),NF-kB SEAP reporter activity,[1]; agonist: LPS (TLR4) 0.1 ug/mL,1.03
same,NF-kB SEAP reporter activity,[1]; [4],1.15
same,NF-kB SEAP reporter activity,[1]; [5],0.833
same,NF-kB SEAP reporter activity,[1]; [6],0.759
CN(C)c1ccc(O)c2c1CC1CC3C(N(C)C)C(=O)C(C(N)=O)=C(O)C3(O)C(=O)C1=C2O (stereo not given),NF-kB SEAP reporter activity,"[2]; library stock concentration (final ~1000-fold dilution): 5 mM, cytotoxicity flag (confluency mask): not cytotoxic, agonist: Imiquimod (TLR7) […]",1.25
same,NF-kB SEAP reporter activity,"[2]; library stock concentration (final ~1000-fold dilution): 5 mM, cytotoxicity flag (confluency mask): not cytotoxic, agonist: MPLA (TLR4) […]",0.933
CN(C)CCC=C1c2ccccc2C(C)(C)c2ccccc21.Cl,NF-kB SEAP reporter activity,[2]; [7],1.4
CN(C)CCC=C1c2ccccc2C(C)(C)c2ccccc21.Cl (library stock concentration (final ~1000-fold dilution): 10 mM),NF-kB SEAP reporter activity,[3]; agonist: LPS (TLR4) 0.1 ug/mL,1.45
same,NF-kB SEAP reporter activity,[3]; [4],0.727
same,NF-kB SEAP reporter activity,[3]; [5],0.53
same,NF-kB SEAP reporter activity,[3]; [6],0.8
O=C(NO)c1cnc(NC2(c3ccccc3)CC2)nc1,NF-kB SEAP reporter activity,"[2]; library stock concentration (final ~1000-fold dilution): 10 mM, cytotoxicity flag (confluency mask): cytotoxic (confluency <70% of control), agonist: Imiquimod (TLR7) […]",1.46
same,NF-kB SEAP reporter activity,[2]; [7],2.22
O=C(NO)c1cnc(NC2(c3ccccc3)CC2)nc1 (library stock concentration (final ~1000-fold dilution): 10 mM),NF-kB SEAP reporter activity,[3]; agonist: LPS (TLR4) 0.1 ug/mL,2.94
same,NF-kB SEAP reporter activity,[3]; [4],1.6
same,NF-kB SEAP reporter activity,[3]; [5],0.654
same,NF-kB SEAP reporter activity,[3]; [6],1.4
CC(C)NCC(O)COc1ccc(COCCOC(C)C)cc1.O=C(O)/C=C/C(=O)O (stereo not given) (library stock concentration (final ~1000-fold dilution): 10 mM),NF-kB SEAP reporter activity,[1]; agonist: LPS (TLR4) 0.1 ug/mL,1.05
same,NF-kB SEAP reporter activity,[1]; [4],0.873
same,NF-kB SEAP reporter activity,[1]; [5],0.984
same,NF-kB SEAP reporter activity,[1]; [6],1.03
CC(C)NCC(O)COc1ccc(COCCOC(C)C)cc1.O=C(O)/C=C/C(=O)O (stereo not given),NF-kB SEAP reporter activity,[2]; [8],0.869
same,NF-kB SEAP reporter activity,[2]; [9],1.02
Cc1ccc(-c2c(-c3nn(C)c4ncnc(N5CCC(N6CCCCC6)C5)c34)cnn2C)cc1 (stereo not given) (library stock concentration (final ~1000-fold dilution): 10 mM),NF-kB SEAP reporter activity,[1]; agonist: LPS (TLR4) 0.1 ug/mL,1.57
same,NF-kB SEAP reporter activity,[1]; [4],0.856
same,NF-kB SEAP reporter activity,[1]; [5],1.21
same,NF-kB SEAP reporter activity,[1]; [6],1.16
Cc1ccc(-c2c(-c3nn(C)c4ncnc(N5CCC(N6CCCCC6)C5)c34)cnn2C)cc1 (stereo not given),NF-kB SEAP reporter activity,[2]; [8],0.947
same,NF-kB SEAP reporter activity,[2]; [9],1.09
Cc1nc(Nc2ncc(C(=O)Nc3c(C)cccc3Cl)s2)cc(N2CCN(CCO)CC2)n1.O (library stock concentration (final ~1000-fold dilution): 10 mM),NF-kB SEAP reporter activity,[1]; agonist: LPS (TLR4) 0.1 ug/mL,1.33
same,NF-kB SEAP reporter activity,[1]; [4],0.661
same,NF-kB SEAP reporter activity,[1]; [5],0.283
same,NF-kB SEAP reporter activity,[1]; [6],0.215
Cc1nc(Nc2ncc(C(=O)Nc3c(C)cccc3Cl)s2)cc(N2CCN(CCO)CC2)n1.O,NF-kB SEAP reporter activity,[2]; [8],0.326
same,NF-kB SEAP reporter activity,[2]; [9],0.715
CC1OC(OC2CCC3(C)C(CCC4(C)C3C=CC35OCC6(CCC(C)(C)CC63)C(O)CC45C)C2(C)CO)C(O)C(OC2OC(CO)C(O)C(O)C2O)C1O (stereo not given),NF-kB SEAP reporter activity,[2]; [7],0.319
CC1OC(OC2CCC3(C)C(CCC4(C)C3C=CC35OCC6(CCC(C)(C)CC63)C(O)CC45C)C2(C)CO)C(O)C(OC2OC(CO)C(O)C(O)C2O)C1O (stereo not given) (library stock concentration (final ~1000-fold dilution): 10 mM),NF-kB SEAP reporter activity,[3]; agonist: LPS (TLR4) 0.1 ug/mL,0.221
same,NF-kB SEAP reporter activity,[3]; [4],0.257
same,NF-kB SEAP reporter activity,[3]; [5],0.0991
same,NF-kB SEAP reporter activity,[3]; [6],0.143
Clc1ccc(N/N=C(\c2ccccc2)c2ccccn2)nc1,NF-kB SEAP reporter activity,[2]; [8],1.5
same,NF-kB SEAP reporter activity,[2]; [9],2.77
NC(=O)c1ccccn1 (library stock concentration (final ~1000-fold dilution): 10 mM),NF-kB SEAP reporter activity,[1]; agonist: LPS (TLR4) 0.1 ug/mL,1.07
same,NF-kB SEAP reporter activity,[1]; [4],0.942
same,NF-kB SEAP reporter activity,[1]; [5],1.06
same,NF-kB SEAP reporter activity,[1]; [6],0.836
Clc1ccc(N/N=C(\c2ccccc2)c2ccccn2)nc1 (library stock concentration (final ~1000-fold dilution): 10 mM),NF-kB SEAP reporter activity,[1]; agonist: LPS (TLR4) 0.1 ug/mL,4.59
same,NF-kB SEAP reporter activity,[1]; [4],1.18
same,NF-kB SEAP reporter activity,[1]; [5],0.556
same,NF-kB SEAP reporter activity,[1]; [6],1.76
NC(=O)c1ccccn1,NF-kB SEAP reporter activity,[2]; [9],1.08
C=C1CC23CCC4C(C)(C(=O)O)CCCC4(C)C2CCC1C3 (stereo not given) (library stock concentration (final ~1000-fold dilution): 10 mM),NF-kB SEAP reporter activity,[1]; agonist: LPS (TLR4) 0.1 ug/mL,0.821
same,NF-kB SEAP reporter activity,[1]; [4],0.749
same,NF-kB SEAP reporter activity,[1]; [5],0.65
same,NF-kB SEAP reporter activity,[1]; [6],0.646
C=C1CC23CCC4C(C)(C(=O)O)CCCC4(C)C2CCC1C3 (stereo not given),NF-kB SEAP reporter activity,[2]; [8],0.739
same,NF-kB SEAP reporter activity,[2]; [9],0.753
COc1ccc(CCCOC(Cn2ccnc2)c2ccc(OC)cc2)cc1.Cl (stereo not given) (library stock concentration (final ~1000-fold dilution): 10 mM),NF-kB SEAP reporter activity,[1]; agonist: LPS (TLR4) 0.1 ug/mL,0.82
same,NF-kB SEAP reporter activity,[1]; [4],0.588
same,NF-kB SEAP reporter activity,[1]; [5],0.572
same,NF-kB SEAP reporter activity,[1]; [6],0.84
COc1ccc(CCCOC(Cn2ccnc2)c2ccc(OC)cc2)cc1.Cl (stereo not given),NF-kB SEAP reporter activity,[2]; [8],0.901
same,NF-kB SEAP reporter activity,[2]; [9],1.28
Cl.Cn1cc(C(=O)Nc2ccc3c(c2)OCCO3)c2ccccc2c1=O (library stock concentration (final ~1000-fold dilution): 10 mM),NF-kB SEAP reporter activity,[1]; agonist: LPS (TLR4) 0.1 ug/mL,2.21
same,NF-kB SEAP reporter activity,[1]; [4],1.48
same,NF-kB SEAP reporter activity,[1]; [5],1.09
same,NF-kB SEAP reporter activity,[1]; [6],1.29
Cl.Cn1cc(C(=O)Nc2ccc3c(c2)OCCO3)c2ccccc2c1=O,NF-kB SEAP reporter activity,[2]; [8],1.2
same,NF-kB SEAP reporter activity,[2]; [9],1.41
